Compound activity (PubChem)
Sampled rows, rich in hits. Any-hit rate of the full collection: about 21%.
Shiga inhibitor: blocks Shiga toxin action in Vero cells | 290,000 tested, 9.2% active | Vero cells, Shiga toxin protein synthesis inhibition reporter | inhibition, % at 38.7 µM; in the data active = inhibition mostly above about 28%, no sharp cut-off; inactive = mostly below about 43%; also: 0% is about no effect
Pf growth 48h: inhibits P. falciparum growth in the first generation, 48 h; P. falciparum luciferase growth in erythrocytes, 48 h; Potency, µM (series often up to 28.7 µM), for inactives: at the highest dose activity change, negative = inhibition, usual class: inhibitors; 310,000 tested, 5.9% active; AID 504832; also: potency is read from the fitted curve at half-maximal effect; % is scaled to controls: 0 for no effect and ±100 for the full control effect
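A one-generation exposure of luciferase-tagged malaria parasites in RPMI 1640/Albumax erythrocyte culture, 37 C and 5% CO2. Inhibition is inferred from decreased luminescence after adding detection reagent.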
HCMV inh: inhibitors of human cytomegalovirus; activity change, negative = inhibition, % at 57.5 µM; 410,000 tested, 4.5% active; HFF cells, HCMV-luciferase reporter, 72 h; hits give low values; AID 1259415; in the data active = activity change below about -60%; inconclusive = no clear call, values can overlap the other calls; inactive = above about -39%; also: % is scaled to controls: 0 for no effect and ±100 for the full control effect
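Two-dose cell screen: HFF monolayers treated with compounds and infected with luciferase-expressing HCMV at 1 PFU/cell, 72 h at 37C, then lysed for luciferase measurement.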
HCV inh: inhibitors of hepatitis C virus infection; Huh7.5.1 HCVcc-Cre infection, luciferase reporter, 44 h; Potency, µM (doses to about 41.8 µM), inactives show at the top dose activity change, negative = inhibition, most hits filed as inhibitors; 340,000 tested, 3.4% active; AID 651820; also: potency is read from the fitted curve at half-maximal effect; % is scaled to controls: 0 for no effect and ±100 for the full control effect
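Infectious HCVcc-Cre (~0.5 moi) was added to cells just after compound, with cells seeded 4 h earlier at 1,000 per well. Luciferase activity after 44 h culture reported infection; substrate was incubated 15 min at room temperature before reading.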
Pf growth 96h: P. falciparum growth inhibition at 96 hours; P. falciparum luciferase reporter growth, 96 h; Potency, µM (top dose mostly 28.7 µM), inactives show at the top dose activity change, negative = inhibition, most hits filed as inhibitors; 320,000 tested, 6.9% active; AID 504834; also: potency is read from the fitted curve at half-maximal effect; % is scaled to controls: 0 for no effect and ±100 for the full control effect
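Plates of compound plus infected erythrocytes (2% hematocrit, 0.05% parasitemia final) incubate 96 hours, 37 C, 5% CO2. Detection reagent added; reduced luminescence from the parasites' luciferase reporter flags inhibition.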
CHX counter: affects cycloheximide protein synthesis inhibition readout, counter-screen. cell reporter, cycloheximide protein synthesis inhibition counterscreen. max response, %. 300,000 tested, 12% active; in the data active = max response mostly above about 13%, no sharp cut-off; inactive = mostly below about 14%; also: read at 38.3 µM for the half of the compounds with a filed dose; 0% is about no effect
The depositor's hits bear a star; ? = inconclusive; nt = no result shown; + = active, no number; [ ] = remark or other dose. Unless noted, calls follow the shape of the dose curve; as a rule, active = well fitted inhibition curve with a large enough effect; inconclusive = small, poorly fitted or top-dose-only effect, or another doubt; inactive = no such curve, though single readings can be large or run the other way.

SMILES	Shiga inhibitor	Pf growth 48h	HCMV inh	HCV inh	Pf growth 96h	CHX counter
O=C(OCn1nnc2ccccc2c1=O)c1cn(-c2ccccc2)nc1-c1cccnc1	-11.2	0.0%	-30.4	10µM*	37.1%	-3.3
c1ccc(-c2cn3c(n2)-c2ccccc2C3)cc1	44.7*	97.4%	14.2	10.8%	163.5%	25.8*
NC(=O)c1ccsc1NC(=O)CCS(=O)(=O)c1ccc(F)cc1	nt	?	-63.4*	?	-1.5%	nt
Cc1cccc(NC(=O)Nc2nnc([C@H]3C[C@H](O)[C@@H](CO)O3)s2)c1	nt	nt	-2.6	nt	nt	nt
CC(C)CC(=O)N(c1nnc(-c2cccnc2)s1)C1CCCC1	15.0	?	-0.9	13.2%	?	10.9*
COc1ccc(CNC(=O)CCc2cn(Cc3cc(C)ccc3C)c3ccccc23)cc1OC	nt	nt	-15.5	nt	nt	nt
CN1CCc2c(sc(N)c2C(=O)c2ccc(Cl)cc2)C1	7.9	?	-17.5	-7.4%	4.65µM*	6.5
Cc1nc2ccccc2c2oc(C(=O)N3CCC(N4CCCCC4)CC3)cc12	-8.1	?	nt	-17.4%	-14.5%	-4.1
O=C(NCc1ccccc1)C1COc2ccccc2O1 (stereo unspecified)	59.2*	121.5%	7.3	15.0%	33.7%	19.5*
Cc1cccc(N(C(=O)CNC(=O)c2ccco2)C(C(=O)NC2CCCC2)c2cccnc2)c1 (stereo unspecified)	2.0	13.8%	-0.3	14.3%	4.15µM*	-3.8
Cc1cccc2c(C(=O)N3CCN(C(=O)c4ccco4)CC3)cc(-c3cccc(Br)c3)nc12	6.4	?	-64.0*	?	35.3%	1.6
Cc1ccc(Cn2nnc3c(=O)[nH]c(C4CCN(S(=O)(=O)c5ccc(S(=O)(=O)NC6CC6)cc5)CC4)nc32)cc1	-7.0	?	40.3	6.6%	1.47µM*	-6.2
CCN(CC)S(=O)(=O)c1cccc(C(=O)N[C@H](C(=O)OCC(=O)Nc2ccccc2)C(C)C)c1	15.9	22.9%	45.3	-13.8%	nt	14.7*
CCc1cccc(NC(=O)CSc2nc3ccccc3nc2N2CCCCC2)c1	14.2	nt	-79.8*	nt	nt	16.8
COc1ccc(C/C(C)=N/NC(=O)c2cccnc2)cc1	11.0	3.0%	-1.5	1.8%	36.9%	26.6*
COc1ccc(-n2ncc3c2CC(C)(C)CC3NC(=O)c2c(C)cc(=O)oc2C)cc1 (stereo unspecified)	-9.0	?	10.2	-9.4%	26.4%	1.1
COc1cc(/C=C(\NC(C)=O)C(=O)NC(C)(C)C)ccc1OC(C)=O	-2.5	13.2%	12.2	13.9%	74.0%	6.9
COc1ccc(C(=O)NC2CCC(O)CC2)cc1S(=O)(=O)NCc1ccc(Cl)cc1 (stereo unspecified)	nt	13.1µM*	41.9	?	?	nt
CC(Sc1nnnn1-c1ccc(O)cc1)C(=O)NNC(=O)c1ccc(F)cc1 (stereo unspecified)	nt	-23.8%	0.1	7.08µM*	-44.9%	nt
Cc1ccc(C)c(NC(=O)c2cnn(-c3ccc(F)cc3F)c2C2CCNCC2)c1	nt	nt	11.9	nt	nt	nt
O=C(COC(=O)c1ccc([N+](=O)[O-])o1)NC1CCCCC1	nt	nt	-11.6	1.7%	nt	nt
N#Cc1ccc2sn(-c3ccccc3)c(=O)c2c1	nt	nt	30.8	nt	nt	nt
COc1cccc(-c2csc(-c3c(N)c(C(=O)c4ccccc4)n4ccccc34)n2)c1	nt	nt	-24.1	nt	nt	nt
NC(=O)c1ccc[n+](Cc2ccc(-c3ccccc3)cc2)c1	-1.6	nt	-39.3	18.7%	7.38µM*	-2.8
C=CCn1c(CSc2ccc(C)cc2)n[nH]c1=S	-1.8	16.9%	-34.5	-10.6%	10.5%	-1.2
SMILES	Shiga inhibitor	Pf growth 48h	HCMV inh	HCV inh	Pf growth 96h	CHX counter
COc1cccc(NC(=O)CN(C)C(=O)c2cc(S(=O)(=O)N3CCCCCC3)ccc2OC)c1	nt	?	-3.8	0.8%	?	nt
CSCCC(NC(=O)c1ccccc1Br)C(=O)N1CCN(C/C=C/c2ccccc2)CC1 (stereo unspecified)	nt	nt	-82.7*	?	nt	nt
C=CCN(c1ccccc1)S(=O)(=O)c1cccc(C(=O)NCC(c2cccs2)N2CCOCC2)c1 (stereo unspecified)	nt	10.4µM*	?	?	?	nt
O=S1(=O)N=C(N/N=C/C=C/c2ccccc2)c2ccccc21	-13.6	?	?	0.2%	13.1µM*	0.8
O=C(Nc1ccc(Br)cc1F)c1cc(S(=O)(=O)NCc2ccc(F)cc2)ccc1F	nt	nt	36.4	nt	nt	nt
O=C(COC(=O)CCC(=O)c1cccs1)NC1CC1	-6.3	8.2%	-37.7	27.6%	11.2%	0.8
